The record followed here is PubChem BioAssay (EPA / NIEHS).

Molecules are shown by their SMILES. Some structures have more than one record in an assay (separate samples or runs), and their calls can disagree. Active and inactive are the calls of the source. Rule for the calls: active = hit-call score of the fitted dose curve at least 0.9, where 1 is the maximum; inactive = score below 0.9.

The assay can be described thus: CCTE_Shafer_MEA_dev_network_spike_peak: CCTE's Neural Network Formation Assay for Mean Number of Electrodes in Network Spike, Shafer Lab (AID 2284049). Here is the method:
CCTE_Shafer_MEA_dev assay is conducted using Axion Biosystems 48 well microelectrode array (MEA) plates and Maestro recording system. Each well of the MEA plate contains a grid of 16 microelectrodes embedded in the culture surface. Electrically active cells, such as neurons, can be cultured over the electrodes, and electrical activity in these cells can be recorded extracellularly. The spontaneous firing of neurons is captured from each electrode on a microsecond timescale providing both temporally and spatially precise data. […] The CCTE_Shafer_MEA_dev assay uses primary cultures of rat cortical neurons. Recordings are made on days post-plating 5, 7, 9 and 12. As these cultures mature over time, neural networks develop functional activity and form cohesive networks in which electrical activity can be highly coordinated. CCTE_Shafer_MEA_dev_network_spike_peak is 1 of 19 assay components of the CCTE_Shafer_MEA_dev assay. It measures the average number of electrodes participating at the peak of a network spike (the peak of a temporally-clustered group of action potential firing across multiple electrodes) during a recording in a microelectrode array (MEA) using Axion Biosystems Maestro 768 channel amplifier with the AxIS adaptive spike detector. To collapse across multiple recordings made on days post-plating 5, 7, 9 and 12, the trapezoidal area-under-the-curve of the component is calculated.Data from the assay component CCTE_Shafer_MEA_dev_network_spike_peak was analyzed into 1 assay endpoint. This assay endpoint, CCTE_Shafer_MEA_dev_network_spike_peak, was analyzed in the negative analysis fitting direction relative to DMSO as the negative control and baseline of activity. Using a type of functional reporter, gain or loss-of-signal activity can be used to understand electrical activity.
On the day prior to culture, each well was coated thoroughly with 150 uL of 0.05% polyethyleneimine (PEI, Sigma Cat P3143) in 50 mM HEPES (Sigma Cat H7523) at a pH of 8. The plate was incubated at 37C for one hour. PEI was rinsed out with 500 uL of sterile water three times. Plates were stored at 4C until the day of culture. This culture was plated at a seeding density of 1.5 x 10^5 cells/well on a 48-well MEA plate, prepared as described above. Cells were administered via a 25 uL media/laminin ([…]; Sigma Cat L2020-1MG) drop directly onto the microelectrode array, as adding the cells with the laminin results in better attachment than pre-coating with laminin. After 2 hours, an additional 475 uL of cortical media was added and the cells returned to the incubator. Exposure starts at day 0 of plating and is continued over twelve days of network development until the experiment is terminated. Cells are fed with fresh medium on DIV 5 and 9, following the recordings on those days. The entire volume of media in the well is exchanged and any vehicle or compound treatment is renewed. Complete details are found in OP-NHEERL/ISTD/SBB/TJS/2015-03-r0 (available on request, email shafer.tim@epa.gov). Measurement of the electrical activity is non-invasive, and recordings can be made from the same plate over multiple different days of the culture. In cortical neurons, this allows for the measurement of extracellular action potentials over the period during which networks form in the MEA plate.
For the compound `OCC(F)(F)C(F)(F)C(F)(F)F`, the outcome was inactive. Same read-out and setting: then `COC(=O)CCC(F)(F)C(F)(F)C(F)(F)C(F)(F)F`, with “inactive”; and `FC(F)(F)C(F)(F)CNCC(F)(F)C(F)(F)F`, with “inactive”; and `O=C(O)C(F)(F)C(F)(F)C(F)F`, with “inactive”. Same read-out and setting: as for `OCC(F)(F)C(F)(F)C(F)(F)C(F)F`, the entry is “inactive”. Broadly, the AC50 is the concentration at which the activity in the assay is half-maximal. For `CC(CCl)OP(=O)(OC(C)CCl)OC(C)CCl` (centres undefined), the call was inactive and the AC50 was 50 µM (active). `NC(=O)C(F)(F)C(F)(F)C(F)(F)C(F)(F)F`: the result was inactive. The same measure, in the same setting: then `FC(F)(F)C(F)(F)C(F)(F)C(F)(F)C(F)(F)C(F)(F)CC1CO1` (centres undefined), with “inactive”; and `Cc1ccc(S(=O)(=O)OCC(F)(F)C(F)(F)C(F)(F)C(F)(F)C(F)(F)C(F)F)cc1`, with “inactive”. For `CC(C)(C)C(=O)CC(=O)C(F)(F)C(F)(F)C(F)(F)F`, the AC50 is 23.7 µM (active).

Turning to `O=S(=O)(OCC(F)F)C(F)(F)F`, the compound was called inactive. As for `OC[C@@H](O)[C@@H](O)[C@H](O)[C@@H](O)CO`, the compound was called inactive. Same read-out and setting: as for `O=P(O)(O)OCCC(F)(F)C(F)(F)C(F)(F)C(F)(F)C(F)(F)C(F)(F)F`, the entry is “inactive”; as for `OCCCC(F)(F)C(F)(F)C(F)(F)F`, “inactive”. On the same count and under the same terms, then `OCC(F)(F)C(F)(F)C(F)(F)C(F)(F)C(F)(F)C(F)F`, with “inactive”; and `O=S(=O)(OCCOC(F)(F)F)C(F)(F)F`, with “inactive”; and `O=C(O)C(F)(F)C(F)(F)C(F)(F)C(F)(F)C(F)(F)C(F)(F)C(F)(F)C(F)(F)C(F)(F)C(F)F`, with “inactive”. Take `N=C(N)C(F)(F)C(F)(F)C(F)(F)C(F)(F)C(F)(F)C(F)(F)C(F)(F)F`: the AC50 is 26.8 µM (active). On the same count and under the same terms, then `C=CC(=O)OCC(F)(F)C(F)(F)C(F)(F)C(F)(F)COC(=O)C=C`, with 4.19 µM (active). For `O=C(O)C(F)(F)C(F)(F)C(F)(F)C(F)(F)C(F)(F)C(F)(F)C(F)(F)C(F)(F)Cl`, the compound was called inactive. Regarding `FC(F)(F)C(F)(F)C(F)(F)C(F)(F)C(F)(F)CCI`, the AC50 was 22.3 µM (active). In the case of `O=C(O)C(F)(F)C(F)(F)C(F)(F)F`, the compound was classed as inactive. `O=C(O)C=C(C(F)(F)F)C(F)(F)F`: the compound was called inactive.
